The list is not random: actives were taken first. Their share in the collection is about 1.1%.
MOR-DOR inv ag: inverse agonist of human OPRM1-OPRD1 heterodimerization | inhibition, % at 9.3 µM | hit rate 0.21% among 340,000 | AID 504357 | cell-based MOR-DOR heterodimer luminescence, inverse agonism | P35372+P41143; in the data active = inhibition above about 22%, passing the limit was not always enough;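 also: 0% = cells with DMSO and 100% = wells without cells with DMSO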
Target sequence (P35372 whole entry, looked up): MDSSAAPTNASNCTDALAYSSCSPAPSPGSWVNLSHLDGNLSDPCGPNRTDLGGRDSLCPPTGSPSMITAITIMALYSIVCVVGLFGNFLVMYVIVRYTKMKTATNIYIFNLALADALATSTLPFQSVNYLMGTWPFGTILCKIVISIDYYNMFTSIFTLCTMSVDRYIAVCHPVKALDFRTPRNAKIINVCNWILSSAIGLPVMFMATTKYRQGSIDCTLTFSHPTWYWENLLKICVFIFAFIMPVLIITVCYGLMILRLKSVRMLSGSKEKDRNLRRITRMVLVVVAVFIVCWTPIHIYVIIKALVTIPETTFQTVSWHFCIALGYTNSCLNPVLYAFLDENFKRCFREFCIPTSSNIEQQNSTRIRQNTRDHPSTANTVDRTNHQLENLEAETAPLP
Target sequence (P41143 whole entry, looked up): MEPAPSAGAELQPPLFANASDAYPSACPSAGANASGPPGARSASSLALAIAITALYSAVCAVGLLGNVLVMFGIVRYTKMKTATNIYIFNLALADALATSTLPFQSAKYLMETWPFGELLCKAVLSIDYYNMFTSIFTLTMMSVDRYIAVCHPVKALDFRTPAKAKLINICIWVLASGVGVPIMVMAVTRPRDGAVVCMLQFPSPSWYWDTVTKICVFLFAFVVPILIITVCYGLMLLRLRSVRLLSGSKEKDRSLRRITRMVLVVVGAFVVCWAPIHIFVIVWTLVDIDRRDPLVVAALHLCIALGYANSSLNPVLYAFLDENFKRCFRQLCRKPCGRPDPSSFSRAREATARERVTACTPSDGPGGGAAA
HTR5A inv ag: HTR5A inverse agonism, opioid heterodimer counter-screen | P47898 | HTR5A cell line, luminescence | inhibition, % at 9.3 µM | hit rate 0.083% among 340,000 | AID 504634; in the data active = inhibition mostly above about 23%, no sharp cut-off; inactive = mostly below about 18%;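 also: 0% = cells with DMSO and 100% = no-cell wells with DMSO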
HTR5A ag ctr: HTR5A agonism, opioid heterodimer counter-screen | P47898 | hit rate 0.61% among 340,000 | HTR5A agonist assay, luminescence, cell-based | activation, % at 9.3 µM; in the data active = activation mostly above about 9.5%, no sharp cut-off; inactive = mostly below about 7.6%;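 also: 0% = cells with vehicle only and 100% = reference agonist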
MOR-DOR ag: OPRM1-OPRD1 heterodimerization agonism. P35372+P41143. cells, luminescence. activation, % at 9.3 µM. hit rate 0.3% among 340,000;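 also: 0% = vehicle-treated cells and 100% = reference agonist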
MOR-DOR ag conf: confirmation of human OPRM1-OPRD1 heterodimerization agonists | shares compounds with MOR-DOR ag | cells, MOR-DOR heterodimerization, luminescence complementation | activation, % at 9.3 µM | hit rate 45% among 830 | AID 504904;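 also: 0% = vehicle-treated cells and 100% = reference agonist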
HTR5A ag counter: HTR5A agonism, opioid heterodimer counter-screen | shares compounds with MOR-DOR ag | HTR5A agonist counterscreen, cell luminescence | activation, % at 9.3 µM | hit rate 8% among 830 | AID 504905; in the data active = activation above about 17%;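 also: 0% = vehicle-treated cells and 100% = reference agonist response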
* marks the source's active call; other numbers are inactive results; i = inactive; · = not tested or not shown. Rule as the data show it, unless noted: active = activation above about 18%; inactive = the rest.

SMILES | MOR-DOR inv ag | HTR5A inv ag | HTR5A ag ctr | MOR-DOR ag | MOR-DOR ag conf | HTR5A ag counter
C=CCn1c(SCC(=O)NCC2CCCO2)nc2c([nH]c3ccccc32)c1=O (configuration not stated) | 14.1 | 14.8 | -0.6 | -2.5 | · | ·
CCC1(CC)NC(=O)N(CC(=O)OCC(=O)c2ccccc2OC)C1=O | 1.4 | 4.7 | -1.8 | -0.2 | · | ·
COc1ccc(C(=O)OCC(=O)N(C)C2CCS(=O)(=O)C2)cc1Br (configuration not stated) | -297.7 | 10.2 | -1.6 | 75.6* | -1.2 | -0.4
O=C1C=C(c2cccc3c2sc2ccccc23)C[C@@H](c2ccc(F)cc2)C1 | 10.4 | -16.1 | -0.9 | -1.8 | · | ·
COc1cccc(N=c2oc3ccc(OC)cc3cc2-c2nc3ccccc3[nH]2)c1 | -101.6 | -30.1 | 3.5 | 19.5* | 25.5* | 8.4
CCOc1ccc(NC(=S)N2CCN(S(=O)(=O)c3ccccc3)CC2)cc1 | -128.2 | 10.8 | -4.2 | 31.5* | 1.0 | -1.0
Cc1nc2c(O)c3c(c(O)c2nc1C)C1C=CC3CC1 | -107.5 | 5.3 | -1.4 | 22.0* | -4.3 | 0.0
Cc1ccc(S(=O)(=O)N2CCN(C(=O)CN3CCN(c4ccc(O)cc4)CC3)CC2)cc1 | -16.0 | -7.4 | 2.0 | 3.0 | · | ·
COc1ccc(/C=C/C(=O)OCC(=O)NC2CCCCC2C)c(OC)c1 (configuration not stated) | -5.6 | 7.0 | -2.9 | 1.4 | · | ·
O=S(=O)(c1ccccc1)N1CCN(C(=S)Nc2ccccc2Cl)CC1 | 11.1 | -19.9 | -1.3 | -2.1 | · | ·
C=C(C)COc1ccc(C2NC(=O)c3ccccc3O2)cc1OCC (configuration not stated) | 6.1 | 10.5 | -2.8 | -1.3 | · | ·
CCOC(=O)C1(CCOc2ccccc2)CCN(Cc2cccn2-c2cccnc2)CC1 | i | 4.7 | -1.7 | 224.3* | 239.7* | 0.7
CC(=O)Nc1c(Br)cc2c(c1Br)Cc1cc(Br)ccc1-2 | -176.2 | 2.8 | -0.7 | 34.3* | 18.6* | 6.4
Nc1c2c(nn1-c1ccccc1)CCC2 | 17.9 | -11.2 | 4.0 | -3.4 | · | ·
Cc1ccc(C2(O)CN(c3ccccc3C)C3=[N+]2CCS3)cc1 (configuration not stated) | i | 11.9 | 4.5 | 349.0* | 372.7* | 0.9
COc1ccc(-c2cn[nH]c2-c2ccc(OCc3ccccc3)cc2O)cc1 | -60.1 | -5.3 | 1.7 | 11.4 | · | ·
COc1cccc(CC2(CO)CCCN(Cc3ccccc3-c3ccco3)C2)c1 (configuration not stated) | i | -28.6 | -0.9 | 97.4* | 128.3* | 1.3
CCOc1ccc2nc(NCCNC(=O)Nc3ccccc3)c(C#N)cc2c1 | -289.2 | -11.7 | 2.5 | 49.8* | 29.3* | 7.2
Cc1cccc(C(=O)NCCC(=O)NCc2ccccc2Cl)c1 | 6.3 | 4.6 | -1.8 | -1.6 | · | ·
O=C(CSc1nnc(CNc2ccc(F)cc2)n1Cc1ccco1)N1CCCC1 | -7.0 | 6.0 | 0.1 | 1.3 | · | ·
O=C(/C=C/c1ccccc1[N+](=O)[O-])NC1CCCC1 | 4.1 | 10.8 | -4.5 | -0.8 | · | ·
Cc1ccc(NC(=O)Nc2cc(Cl)ccc2C2COC(=O)C2=N)cc1 (configuration not stated) | -118.5 | -3.5 | 1.2 | 23.1* | 4.8 | 39.4*
CC1(c2ccccc2)CC(C)(C)N2C(=O)C3(C(C#N)=C(N)Oc4cc(O)ccc43)c3cccc1c32 (configuration not stated) | -106.0 | -3.0 | 1.3 | 20.4* | 47.4* | 4.3
O=C(N/N=C/c1c(O)ccc2ccccc12)c1ccc(Br)o1 | -138.9 | -16.5 | 4.5 | 24.4* | -3.0 | -5.9
Cc1ccc(/C([O-])=C(/C(=S)Nc2ccc(SC(F)F)cc2)[n+]2ccccc2)cc1[N+](=O)[O-] | -117.8 | -18.8 | -3.4 | 23.5* | 0.4 | 7.5
SMILES | MOR-DOR inv ag | HTR5A inv ag | HTR5A ag ctr | MOR-DOR ag | MOR-DOR ag conf | HTR5A ag counter
Cc1ccc2sc(N(CCCN(C)C)C(=O)c3ccc(S(=O)(=O)N(C)Cc4ccccc4)cc3)nc2c1C | -259.6 | -0.1 | 0.1 | 40.3* | 0.6 | -1.7
Cc1ccc(C(=O)NNC(=O)c2ccoc2C)s1 | 5.5 | 6.6 | -0.8 | -0.8 | · | ·
COc1cc(C(=O)Nc2nc3ccc(S(C)(=O)=O)cc3s2)cc(OC)c1C | -198.2 | -15.1 | 5.5 | 37.3* | 14.0 | 8.8
Cc1cccc(CCN2C(Nc3ccccc3)=NC[C@@H]2CC(C)C)c1 | -172.9 | 8.6 | 9.3 | 37.6* | 0.0 | -2.4
OC(CNCCC(c1ccccc1)c1ccccc1)COc1ccccc1 (configuration not stated) | -105.3 | -48.0 | -0.5 | 21.8* | 38.0* | 5.9
CCOC(=O)C1(CCCc2ccccc2)CCN(Cc2cnn(C)c2)CC1 | i | 9.5 | -3.4 | 98.5* | 114.5* | -1.8
Cc1ccc2nc(SCC(=O)N3CCCc4ccccc43)nc(=O)n2c1 | 19.8 | 6.6 | -2.6 | -3.6 | · | ·
CCCC(=O)NC(c1cccs1)c1cc([N+](=O)[O-])c2cccnc2c1O (configuration not stated) | 13.7 | -3.2 | 0.6 | -2.5 | · | ·
COc1ccc(F)cc1CN1CCN(C(=O)CCC(=O)Nc2nnc(C(C)C)s2)CC1 | -142.6 | -27.8 | -7.6 | 24.9* | 24.7* | 2.7
CC(=O)Nc1ccc(NC(=O)Nc2ccc3c(c2)N(C)C(=O)CS3)cc1 | -149.6 | -4.7 | 1.7 | 21.0* | 3.1 | 1.6
CCN(CC)CCCN(C(=O)c1cccs1)c1nc(-c2ccc(OC)cc2)cs1 | -266.3 | 21.2 | 3.3 | 51.3* | 0.6 | 27.3*
Cn1c(CNC(=O)CNS(=O)(=O)c2ccc(Cl)cc2)cc(=O)n(C)c1=O | -9.8 | -8.9 | 3.5 | 1.8 | · | ·
CC(C)C[C@H]1CN=C(Nc2ccccc2)N1CCc1cccc(F)c1 | -1.4 | -9.1 | 3.6 | 0.2 | · | ·
CC1CCN(CC(=O)N2CCCc3c2c(=O)oc2ccc(OCc4ccccc4)cc32)CC1 | -160.3 | 22.9 | 13.5* | 26.9* | 31.6* | -4.4
O=C(C[C@@H]1C/C=C\CC[C@H](Cc2ccc(F)cc2)C(=O)OC[C@@H](Cc2ccccc2)NC1=O)NCCO | 11.4 | 11.1 | -3.2 | -2.5 | · | ·
CC(C)(C)c1ccc(OCC(=O)Nc2ccc3c4c(cccc24)C(=O)NC3=O)cc1 | -95.5 | -1.5 | -3.0 | 19.1* | -0.1 | 0.4
O=C(CSc1ccccc1)Nc1ccc(-c2nc3ccccc3[nH]2)cc1 | -111.5 | -32.5 | 7.6 | 21.5* | 4.7 | -2.2
Cc1nc2nc(C)n(CCN3CCOCC3)c(=O)c2c(-c2cccc([N+](=O)[O-])c2)c1C(=O)CCCCCCCCCCN1CCC(c2ccccc2)(c2ccccc2)CC1 | -112.7 | -29.1 | 7.6 | 25.8* | 130.7* | 5.8
CC(=O)Nc1ccc(NC(=O)c2nc(S(=O)(=O)Cc3ccccc3)ncc2Cl)cc1 | -10.3 | 14.2 | -3.8 | 2.0 | · | ·
NC1=C(Cl)C(=O)c2ccccc2C1=O | -33.2 | -7.3 | 1.9 | 6.8 | · | ·

Screening results deposited in PubChem by The Scripps Research Institute Molecular Screening Center.
